Experimental findings from PubChem BioAssay (NCI) are described below.

Compounds without any hit were thinned out: in the full panel of roughly 79,000, 15% have a hit. Values without a mark were called inactive. Calls of active or inactive are those of the source. Cut-off read from the data, not from the text of the source: active = growth inhibition above about 70%; inactive = the rest.

The nature of assay [1]: NCI Yeast Anticancer Drug Screen. Data for the rad50 strain (AID 155).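 Note: 0% = growth of vehicle-only cultures of the same strain.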 The note with it: S. cerevisiae rad50 strain growth inhibition, hits give high values. Put shortly:
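Relative growth inhibition (compound vs vehicle) was measured in yeast with a defined repair-gene alteration.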

Assay [2] in a line: NCI Yeast Anticancer Drug Screen. Data for the mec2-1 strain (AID 157). To be noted: S. cerevisiae mec2-1 strain, hits give high values. The essentials: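 Yeast mec2-1 mutant treated with compound. Readout: growth inhibition vs vehicle controls.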
Assay [3] can be described thus: NCI Yeast Anticancer Drug Screen. Data for the sgs1 mgt1 strain (AID 161).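 Note: 0% = growth of cultures given vehicle only.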 To be noted: S. cerevisiae sgs1 mgt1 strain, hits give high values. The essentials:
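Inhibition of yeast growth, normalised to vehicle-treated controls, is reported for a strain bearing genetic alterations in DNA damage repair.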

A short description of assay [4]: NCI Yeast Anticancer Drug Screen. Data for the cln2 rad14 strain (AID 165).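 Note: 0% = growth equal to vehicle treated cultures.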 The note with it: S. cerevisiae cln2 rad14 strain, hits give high values. Put shortly: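 cln2 rad14 yeast strain; compound exposure; growth inhibition read vs vehicle controls.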
Assay [5] is described as follows: NCI Yeast Anticancer Drug Screen. Data for the bub3 strain (AID 167). To be noted: S. cerevisiae bub3 mutant strain, hits give high values. The essentials:
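Screening used yeast with an engineered genetic alteration affecting cell cycle control. Compound-exposed cultures were compared with vehicle cultures, and reduced growth was taken as inhibition.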

Assay [6] in a line: NCI Yeast Anticancer Drug Screen. Data for the mlh1 rad18 strain (AID 175). The note with it: S. cerevisiae mlh1 rad18 strain growth inhibition, hits give high values. The essentials: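 Yeast w/ defined DNA-repair lesions; compound exposure; growth vs vehicle controls → % inhibition.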
The mark [7] stands for this setting: at 5.0 µM (retest, dose inferred, filed as 0.5).
Setting [8] is: at 50.0 µM (retest, dose inferred, filed as 5.0).

Turning to `CC(=O)N(C1=C(Cl)C(=O)c2ccccc2C1=O)c1ccc([N+](=O)[O-])cc1`, the growth inhibition in assay [1] (setting [7]) was 98% (active); in assay [1] (setting [8]) it was 98% (active); in assay [1] (at 50.0 µM), 99.2% (active); in assay [2] (setting [7]), 99% (active); in assay [2] (setting [8]), 99% (active); in assay [2] (at 50.0 µM), 99.2% (active). Besides, the growth inhibition was 98% (active) in assay [3] (setting [7]); 100% (active) in assay [3] (setting [8]); 99.5% (active) in assay [3] (at 50.0 µM); 96% (active) in assay [4] (setting [7]); 97% (active) in assay [4] (setting [8]); 99.5% (active) in assay [4] (at 50.0 µM). For the same molecule, the growth inhibition in assay [5] (setting [7]) is 99% (active); in assay [5] (setting [8]) it was 98% (active); in assay [5] (at 50.0 µM) it was 98.6% (active); in assay [6] (setting [7]), 98% (active); in assay [6] (setting [8]), 99% (active); in assay [6] (at 50.0 µM), 99% (active).

For the molecule `CCN1CCC(O)(/C=C/c2ccc(Cl)c(Cl)c2)C(C(=O)/C=C/c2ccc(Cl)c(Cl)c2)C1` (configuration not stated), the growth inhibition in assay [1] (setting [7]) is 99% (active); in assay [1] (setting [8]) it was 99% (active); in assay [1] (at 50.0 µM) it was 99% (active); in assay [2] (setting [7]), 99% (active); in assay [2] (setting [8]), 100% (active); in assay [2] (at 50.0 µM) it was 99.4% (active). The growth inhibition was 99% (active) in assay [3] (setting [7]); 100% (active) in assay [3] (setting [8]); 99.5% (active) in assay [3] (at 50.0 µM); 99% (active) in assay [4] (setting [7]); 99% (active) in assay [4] (setting [8]); 97.8% (active) in assay [4] (at 50.0 µM). Also, the growth inhibition in assay [5] (setting [7]) is 99% (active); in assay [5] (setting [8]), 99% (active); in assay [5] (at 50.0 µM), 99% (active); in assay [6] (setting [7]) it was 99% (active); in assay [6] (setting [8]) it was 97% (active); in assay [6] (at 50.0 µM), 98.9% (active).

On to `CCN(CC)c1c(C(=O)/C=C/c2ccc(OC)cc2)c(-c2ccccc2)nn(C)c1=O`, for which the growth inhibition in assay [1] (setting [7]) is 17%; in assay [1] (setting [8]), 17%; in assay [1] (at 50.0 µM) it was 78.1% (active); in assay [2] (setting [7]), 8%; in assay [2] (setting [8]) it was 8%; in assay [2] (at 50.0 µM), 72.5% (active). Also, the growth inhibition in assay [3] (setting [7]) is 5%; in assay [3] (setting [8]), 5%; in assay [3] (at 50.0 µM), 69%; in assay [4] (setting [7]), 9%; in assay [4] (setting [8]), 9%; in assay [4] (at 50.0 µM), 77% (active). For the same molecule, the growth inhibition in assay [5] (setting [7]) was -4%; in assay [5] (setting [8]), -4%; in assay [5] (at 50.0 µM), 71.3% (active); in assay [6] (setting [7]) it was 8%; in assay [6] (setting [8]) it was 8%; in assay [6] (at 50.0 µM), 70.2% (active).

For `Cc1nn(C(=O)c2ccncc2)c(C)c1N=Nc1ccccc1[N+](=O)[O-]`, the growth inhibition in assay [1] (setting [7]) was 49%; in assay [1] (setting [8]) it was 96% (active); in assay [1] (at 50.0 µM), 61.3%; in assay [2] (setting [7]), 11%; in assay [2] (setting [8]), 93% (active); in assay [2] (at 50.0 µM) it was 20.6%. Further, the growth inhibition in assay [3] (setting [7]) was 11%; in assay [3] (setting [8]), 90% (active); in assay [3] (at 50.0 µM), 84.8% (active); in assay [4] (setting [7]), 21%; in assay [4] (setting [8]), 6%; in assay [4] (at 50.0 µM), -3.25%. For the same molecule, the growth inhibition in assay [5] (setting [7]) is -1%; in assay [5] (setting [8]), 14%; in assay [5] (at 50.0 µM), 2.4%; in assay [6] (setting [7]), 4%; in assay [6] (setting [8]), 94% (active); in assay [6] (at 50.0 µM), 26.1%.

Take `Cc1cc(C(O)(C(F)(F)F)C(F)(F)F)cc(C(O)(C(F)(F)F)C(F)(F)F)c1`: the growth inhibition is -1% in assay [1] (setting [7]); 99% (active) in assay [1] (setting [8]); 97.2% (active) in assay [1] (at 50.0 µM); 12% in assay [2] (setting [7]); 99% (active) in assay [2] (setting [8]); 98.3% (active) in assay [2] (at 50.0 µM). Moreover, the growth inhibition in assay [3] (setting [7]) was -6%; in assay [3] (setting [8]), 99% (active); in assay [3] (at 50.0 µM), 52.8%; in assay [4] (setting [7]) it was -4%; in assay [4] (setting [8]) it was 99% (active); in assay [4] (at 50.0 µM), 95.7% (active). Further, the growth inhibition in assay [5] (setting [7]) is 6%; in assay [5] (setting [8]) it was 98% (active); in assay [5] (at 50.0 µM) it was 96% (active); in assay [6] (setting [7]), 1%; in assay [6] (setting [8]), 99% (active); in assay [6] (at 50.0 µM) it was 97.8% (active).

In the case of `CSC(=S)N/N=C\C(O)C(O)C(O)C(O)CO` (configuration not stated), the growth inhibition in assay [1] (setting [7]) was -2%; in assay [1] (setting [8]), 9%; in assay [1] (at 50.0 µM) it was 97.6% (active); in assay [2] (setting [7]), -2%; in assay [2] (setting [8]), 0%; in assay [2] (at 50.0 µM) it was 95.8% (active). Further, the growth inhibition in assay [3] (setting [7]) was -2%; in assay [3] (setting [8]), 1%; in assay [3] (at 50.0 µM) it was 95.2% (active); in assay [4] (setting [7]), 0%; in assay [4] (setting [8]), 0%; in assay [4] (at 50.0 µM), 70.3% (active). In addition, the growth inhibition in assay [5] (setting [7]) was -1%; in assay [5] (setting [8]), -2%; in assay [5] (at 50.0 µM), 96.3% (active); in assay [6] (setting [7]) it was -2%; in assay [6] (setting [8]), 9%; in assay [6] (at 50.0 µM) it was 97.8% (active).

In the case of `CC(=O)Nc1n[n+]([O-])c2cc(C)ccc2[n+]1[O-]`, the growth inhibition in assay [1] (setting [7]) was 96% (active); in assay [1] (setting [8]), 99% (active); in assay [1] (at 50.0 µM) it was 99.2% (active); in assay [2] (setting [7]), 96% (active); in assay [2] (setting [8]), 99% (active); in assay [2] (at 50.0 µM) it was 99.7% (active). Moreover, the growth inhibition in assay [3] (setting [7]) was 93% (active); in assay [3] (setting [8]), 99% (active); in assay [3] (at 50.0 µM) it was 99.4% (active); in assay [4] (setting [7]), 92% (active); in assay [4] (setting [8]), 99% (active); in assay [4] (at 50.0 µM) it was 99% (active). The growth inhibition in assay [5] (setting [7]) is 95% (active); in assay [5] (setting [8]) it was 99% (active); in assay [5] (at 50.0 µM) it was 99% (active); in assay [6] (setting [7]) it was 97% (active); in assay [6] (setting [8]), 99% (active); in assay [6] (at 50.0 µM), 99.4% (active).

`CC1CCCN(CC(O)CN2CCCc3ccccc32)C1` (configuration not stated): the growth inhibition in assay [1] (setting [7]) was 0%; in assay [1] (setting [8]), 32%; in assay [1] (at 50.0 µM) it was 97.9% (active); in assay [2] (setting [7]) it was 8%; in assay [2] (setting [8]), 17%; in assay [2] (at 50.0 µM), 94.5% (active). In addition, the growth inhibition in assay [3] (setting [7]) was 2%; in assay [3] (setting [8]), 25%; in assay [3] (at 50.0 µM), 97.6% (active); in assay [4] (setting [7]) it was 26%; in assay [4] (setting [8]), 33%; in assay [4] (at 50.0 µM), 94.4% (active). Also, the growth inhibition in assay [5] (setting [7]) is -7%; in assay [5] (setting [8]) it was 29%; in assay [5] (at 50.0 µM), 96% (active); in assay [6] (setting [7]) it was 6%; in assay [6] (setting [8]) it was 40%; in assay [6] (at 50.0 µM), 97.5% (active).

`CC1=C(CO)C(=O)O[C@@H]([C@@H](C)[C@H]2CC[C@H]3[C@@H]4C[C@@H](O)C5=CC=CC(=O)[C@]5(C)[C@H]4CC[C@]23C)C1`: the growth inhibition in assay [1] (setting [7]) was -2%; in assay [1] (setting [8]), 41%; in assay [1] (at 50.0 µM), 71.2% (active); in assay [2] (setting [7]), -24%; in assay [2] (setting [8]), 49%; in assay [2] (at 50.0 µM) it was 46%. Further, the growth inhibition is -1% in assay [3] (setting [7]); -6% in assay [3] (setting [8]); 85.8% (active) in assay [3] (at 50.0 µM); -1% in assay [4] (setting [7]); 47% in assay [4] (setting [8]); 55.2% in assay [4] (at 50.0 µM). Moreover, the growth inhibition in assay [5] (setting [7]) is 0%; in assay [5] (setting [8]), 40%; in assay [5] (at 50.0 µM), 60.6%; in assay [6] (setting [7]) it was -22%; in assay [6] (setting [8]), 36%; in assay [6] (at 50.0 µM), 90.5% (active).
